Several values for one entry are separate records, joined by “and”; a condition that tells them apart may be missing. Identical values can stand only once. Records with an inconclusive call do not appear. A call without a number means that no potency is given here. Where a structure was tested more than once in an assay, its records may differ in their call. Activity calls are given as the source filed them. Unless noted, the call rests on the fitted dose curve; in most records, active means well fitted curve in the direction sought with a large enough effect in the repeat runs; inconclusive means weak or mixed curves; inactive means no such curve, though single readings can be large; an effect the other way counts as inactive or inconclusive.
Experiments:
[1] = qHTS assay to identify small molecule agonists of the RXR signaling pathway - cell viability counter screen (AID 1159529);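 further: HEK 293T cells carrying an RXR-alpha UAS beta-lactamase reporter; nearly all actives have a fitted effect of over 50% in size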
How it was run: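 Steps: seed RXR-alpha-UAS-bla HEK 293T cells in assay medium containing 2% charcoal-stripped FBS; incubate 5 hr; add compounds in DMSO; incubate 16 hr at 37 C; after the bla read, add CellTiter-Glo and read luminescence at 30 min.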

[2] = qHTS assay to identify small molecule antagonists of the retinoid acid receptor (RAR) signaling pathway - cell viability counter screen (AID 1159551); further: nearly all actives have a fitted effect of over 35% in size
How it was run: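 C3RL4 RARE-luciferase cells, 1,000/well, incubated overnight, then dosed with compound plus 1 uM retinol (final). After 6 hr at 37 C, viability read by CellTiter-Glo ATP luminescence following 30 min at room temperature.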

[3] = qHTS assay to identify small molecule antagonists of the estrogen related receptor (ERR) signaling pathway from Tox21 library - cell viability counter screen (AID 1224834); further: nearly all actives have a fitted effect of over 30% in size; further: potency means the concentration at half of the fitted maximal effect
How it was run: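 ERR reporter cells, 2,000 per well, rested 6 h, then exposed to compound in DMSO for 17.5 hours at 37 C. Viability read as fluorescence after 30 min with CellTiter-Fluor.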

[4] = molecular target: Luciferin 4-monooxygenase (Photinus pyralis) (UniProt P08659); experiment: qHTS assay to identify small molecule inhibitors of firefly luciferase (AID 1224835); further: nearly all actives have a fitted effect of over 25% in size; further: potency means the concentration at half of the fitted maximal effect
How it was run: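 Biochemical qHTS: compounds run as interplate titrations against purified firefly enzyme, with D-luciferin and ATP each at its KM concentration. Light output recorded by CCD imaging.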

[5] = qHTS assay to identify small molecule agonists of the constitutive androstane receptor (CAR) signaling pathway - cell viability counter screen (AID 1224836); further: nearly all actives have a fitted effect of over 45% in size
How it was run: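 Cells were seeded and incubated 4 hrs. Compounds were added across 15 concentrations together with PK11195 at 0.75 uM final. Plates were incubated 23 hrs at 37 C. CellTiter-Fluor was added and fluorescence measured.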

[6] = qHTS assay to identify small molecule antagonists of the constitutive androstane receptor (CAR) signaling pathway - cell viability counter screen (AID 1224837); further: nearly all actives have a fitted effect of over 45% in size
How it was run: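 HepG2 cells stably carrying hCAR and CYP2B6-2.2kb reporter, stimulated with 50 nM CITCO and compounds at 15 concentrations for 23 h at 37 C. Viability measured by CellTiter-Fluor fluorescence.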

[7] = qHTS assay to identify small molecule antagonists of the estrogen related receptor signaling pathway with the pleiotropic PPARgamma coactivator (PGC) from Tox21 10K library - cell viability counter screen (AID 1224840; active means well fitted cell-killing curve with a large enough effect in the repeat runs, not every such curve was filed as active; further: nearly all actives have a fitted effect of over 40% in size; further: potency means the concentration at half of the fitted maximal effect)
How it was run: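 PGC/ERR cells (2,000/well) plated 6 h, then compound-treated for 17.5 h at 37 C. Viability measured by CellTiter-Fluor fluorescence after 30 min at 37 C, multiplexed with the pathway assay.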

[8] = molecular target: Thyrotropin receptor (Homo sapiens) (UniProt P16473); experiment: qHTS assay to identify small molecule agonists of the thyroid stimulating hormone receptor (TSHR) signaling pathway (AID 1224843; calls by dose curve; further: nearly all actives have a fitted effect of over 45% in size; further: potency means the concentration at half of the fitted maximal effect)
How it was run: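 Steps: seed 800 TSHR-HEK293 cells per well; add test compound and hold 30 min at ambient temperature; dispense cAMP-d2 then anti-cAMP cryptate; incubate 1 h at ambient; measure fluorescence intensity.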

[9] = qHTS assay to identify small molecule antagonists of the retinoic acid receptor (RAR) signaling pathway (AID 1159552; further: nearly all actives have a fitted effect of over 50% in size)
How it was run: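 Retinol at 1 uM final stimulated RARE-luciferase expression in C3RL4 cells exposed to test compounds for 6 hr at 37 C. Reduced luminescence, read 30 min after detection reagent, indicated pathway antagonism.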

[10] = molecular target: Nuclear receptor subfamily 1 group I member 3 (Homo sapiens) (UniProt Q14994); experiment: qHTS assay to identify small molecule antagonists of the constitutive androstane receptor (CAR) signaling pathway (AID 1224838); further: nearly all actives have a fitted effect of over 40% in size
How it was run: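 HepG2 cells stably carrying hCAR and a CYP2B6-2.2kb luciferase reporter, seeded 4 hrs before compound (15 concentrations). Stimulated with 50 nM CITCO for 24 hr at 37 C. ONE-Glo luminescence read after 30 min at room temperature.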

[11] = molecular target: Nuclear receptor subfamily 1 group I member 3 (Homo sapiens) (UniProt Q14994); experiment: qHTS assay to identify small molecule agonists of the constitutive androstane receptor (CAR) signaling pathway (AID 1224839); further: nearly all actives have a fitted effect of over 15% in size; further: potency means the concentration at half of the fitted maximal effect
How it was run: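 Cells were plated and incubated 4 hrs, then dosed with compounds at 15 concentrations. PK11195 was added to 0.75 uM final. After 24 hrs at 37 C, luciferase luminescence was measured.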

[12] = qHTS assay to identify small molecule agonists of the retinoic acid receptor (RAR) signaling pathway (AID 1159553); details: C3RL4 RARE luciferase reporter, agonist, 6 h; activation: at 73.3 µM (top of the series) unless noted
How it was run: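 C3RL4 RARE-luciferase cells were seeded at 1,000/well and grown overnight at 37 C, then exposed to compounds for 6 hr at 37 C, 5% CO2. Luciferase reagent was added and luminescence was read after 30 min at room temperature.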

[13] = qHTS assay to identify small molecule antagonists of the estrogen related receptor signaling pathway with the pleiotropic PPARgamma coactivator (PGC) from Tox21 10K library (AID 1224841; call rule not given here; further: actives are mostly falling curves and most rising ones were filed inactive; nearly all actives have a fitted effect of over 50% in size; further: potency means the concentration at half of the fitted maximal effect)
How it was run: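 PGC/ERR cell line, 2,000 cells/well, pre-incubated 6 hours at 37 C, then exposed to compounds for 18 hours at 37 C; luciferase read with One-Glo luminescence after 30 min at room temperature.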

[14] = qHTS assay to identify small molecule agonists of the estrogen related receptor signaling pathway with the pleiotropic PPARgamma coactivator (PGC) from Tox21 10K library (AID 1224842); further: nearly all actives have a fitted effect of over 15% in size
How it was run: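 PGC/ERR reporter cell line, 2,000 cells per well, incubated 6 h at 37 C before 23 nL compound in DMSO was added. After 18 h at 37 C, One-Glo luminescence read following 30 min at room temperature.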

[15] = qHTS assay to identify small molecule antagonists of the estrogen related receptor (ERR) signaling pathway - cell viability counter screen (AID 1224818)
How it was run: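 ERR cells, 2,000 per well, compound added after 6 h and incubated 17.5 h at 37 C. Viability read by CellTiter-Fluor fluorescence after a further 30 min at 37 C.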

[16] = qHTS assay to identify small molecule antagonists of the estrogen related receptor signaling pathway with the pleiotropic PPARgamma coactivator (PGC) cell viability counter screen (AID 1224822)
How it was run: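 PGC/ERR cells rested 6 h, then compound-treated 17.5 h at 37 C. CellTiter-Fluor added for 30 min at 37 C, viability measured by fluorescence intensity.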

Nuclear receptor subfamily 1 group I member 3 (Homo sapiens), sequence (Q14994 whole entry, looked up): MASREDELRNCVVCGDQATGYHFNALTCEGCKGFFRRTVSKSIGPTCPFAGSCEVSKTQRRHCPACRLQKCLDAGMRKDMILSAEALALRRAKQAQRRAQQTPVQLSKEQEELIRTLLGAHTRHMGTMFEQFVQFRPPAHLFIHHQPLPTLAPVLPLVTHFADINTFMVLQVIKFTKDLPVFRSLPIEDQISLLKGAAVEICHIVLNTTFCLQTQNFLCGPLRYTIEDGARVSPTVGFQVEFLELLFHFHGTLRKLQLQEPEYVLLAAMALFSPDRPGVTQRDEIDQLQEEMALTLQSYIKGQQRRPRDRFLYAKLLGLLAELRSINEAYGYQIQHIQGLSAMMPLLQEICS
Luciferin 4-monooxygenase (Photinus pyralis), sequence (P08659 whole entry, looked up): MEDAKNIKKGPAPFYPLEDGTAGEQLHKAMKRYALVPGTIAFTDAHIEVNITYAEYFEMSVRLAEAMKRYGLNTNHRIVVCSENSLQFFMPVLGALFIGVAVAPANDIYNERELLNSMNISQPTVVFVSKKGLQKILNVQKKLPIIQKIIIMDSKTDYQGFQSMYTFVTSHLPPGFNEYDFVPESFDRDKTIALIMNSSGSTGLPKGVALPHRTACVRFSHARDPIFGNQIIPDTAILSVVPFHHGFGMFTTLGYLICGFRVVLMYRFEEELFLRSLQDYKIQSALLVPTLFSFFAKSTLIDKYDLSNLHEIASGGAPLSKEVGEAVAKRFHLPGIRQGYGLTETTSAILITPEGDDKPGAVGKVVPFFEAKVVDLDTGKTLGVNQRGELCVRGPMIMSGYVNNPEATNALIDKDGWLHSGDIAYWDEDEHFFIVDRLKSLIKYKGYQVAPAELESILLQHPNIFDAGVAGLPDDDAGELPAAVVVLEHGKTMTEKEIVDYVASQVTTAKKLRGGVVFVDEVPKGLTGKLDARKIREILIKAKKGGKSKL
Thyrotropin receptor (Homo sapiens), sequence (P16473 whole entry, looked up): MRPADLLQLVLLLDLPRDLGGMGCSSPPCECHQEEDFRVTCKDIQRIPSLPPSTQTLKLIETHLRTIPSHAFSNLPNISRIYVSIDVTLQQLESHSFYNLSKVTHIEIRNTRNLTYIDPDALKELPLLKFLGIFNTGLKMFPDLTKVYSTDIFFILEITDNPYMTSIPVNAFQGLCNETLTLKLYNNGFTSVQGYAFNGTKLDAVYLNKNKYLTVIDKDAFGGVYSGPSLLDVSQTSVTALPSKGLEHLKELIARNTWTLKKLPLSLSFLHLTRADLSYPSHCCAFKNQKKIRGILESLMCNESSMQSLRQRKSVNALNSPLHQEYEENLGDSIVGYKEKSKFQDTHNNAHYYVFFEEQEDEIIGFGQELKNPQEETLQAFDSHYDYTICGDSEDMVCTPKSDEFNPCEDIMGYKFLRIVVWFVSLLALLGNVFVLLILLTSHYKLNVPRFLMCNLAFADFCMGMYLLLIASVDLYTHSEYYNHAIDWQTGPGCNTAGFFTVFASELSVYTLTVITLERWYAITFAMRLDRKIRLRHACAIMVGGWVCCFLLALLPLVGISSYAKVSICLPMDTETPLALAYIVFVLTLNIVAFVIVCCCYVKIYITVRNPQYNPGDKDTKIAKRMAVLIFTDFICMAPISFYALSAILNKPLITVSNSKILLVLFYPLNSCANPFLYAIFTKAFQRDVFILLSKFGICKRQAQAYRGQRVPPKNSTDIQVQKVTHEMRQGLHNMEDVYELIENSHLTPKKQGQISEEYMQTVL

Row | SMILES | Potency [1] | Potency [2] | Potency [3] | Potency [4] | Potency [5] | Potency [6] | Potency [7] | Potency [8] | Potency [9] | Potency [10] | Potency [11] | Potency [12] | Potency [13] | Potency [14] | outcome [15] | outcome [16]
1 | CC(=O)Oc1ccc(C(c2ccc(OC(C)=O)cc2)c2ccccn2)cc1 | inactive | inactive | inactive | inactive | inactive | inactive | inactive | inactive |  |  |  |  |  |  |  | 
2 | CCCCCCCC/C=C\CCCCCCCC(=O)O | inactive | inactive | inactive |  | inactive | inactive | inactive | inactive | inactive |  |  |  |  |  |  | 
3 | COc1ccc(-c2coc3cc(O)cc(O)c3c2=O)cc1 | inactive | inactive |  | 6.38 µM (active) and 5.03 µM (active) | inactive | inactive | inactive | inactive | inactive | inactive | 15.5 µM (active) and 27.3 µM (active) |  |  |  |  | 
4 | CCCCCCC(C)O (stereo not given) | inactive | inactive | inactive | inactive | inactive | inactive | inactive |  |  |  |  |  |  |  |  | 
5 | Nc1ccc(O)c(N)c1 | inactive |  |  |  | inactive | inactive | inactive | 54.1 µM (active) | inactive | inactive | inactive | inactive | 304 nM (active) and inactive | inactive |  | 
6 | O=C1CCc2ccccc2O1 | inactive | inactive | inactive | inactive | inactive | inactive | inactive | inactive |  |  |  |  | inactive | inactive |  | 
7 | C[N+](C)(C)CCO | inactive | inactive | inactive | inactive | inactive | inactive | inactive | inactive |  | inactive | inactive |  |  |  | inactive | inactive
8 | COc1cc([C@H]2Oc3cc([C@H]4Oc5cc(O)cc(O)c5C(=O)[C@@H]4O)ccc3O[C@@H]2CO)ccc1O | inactive | inactive | 48.4 µM (active) and inactive |  | inactive | inactive | 54.3 µM (active) and inactive |  |  |  |  |  | inactive | inactive |  | 
9 | NCCN | inactive | inactive | inactive |  | inactive | inactive | inactive | inactive |  |  |  |  |  |  |  | 
10 | CCCCCCOCCOCCO | inactive | inactive | inactive |  | inactive | inactive | inactive | inactive | inactive |  |  |  |  |  |  | 
11 | CCO[Si](CCCNC(N)=O)(OCC)OCC |  | inactive | inactive | inactive | inactive | inactive | inactive | inactive | inactive | inactive | inactive | inactive | inactive | inactive |  | 
12 | NCCOCCO | inactive | inactive | inactive |  | inactive | inactive | inactive |  |  |  |  |  | inactive | inactive |  | 
